Here are results for 35 compounds from PubChem BioAssay AID1347428 (National Center for Advancing Translational Sciences (NCATS), 2020).

SMILES strings stand for the structures. Out of some 91,000 compounds screened, about 290 (0.32%) were called active. Inconclusive results (about 7%) are left out. The sample as a whole holds a higher share of actives than the screen did. Values without a mark were called inactive. Calls follow the shape of the dose curve; as a rule, active = well fitted inhibition curve with a large enough effect; inconclusive = small, poorly fitted or top-dose-only effect; inactive = no such curve, though single readings can be large or run the other way.
% is scaled to controls: 0 for no effect and ±100 for the full control effect; potency is read from the fitted curve at half-maximal effect.

Chain of Single-stranded DNA cytosine deaminase (Homo sapiens) (Q9GZX7 whole entry, looked up): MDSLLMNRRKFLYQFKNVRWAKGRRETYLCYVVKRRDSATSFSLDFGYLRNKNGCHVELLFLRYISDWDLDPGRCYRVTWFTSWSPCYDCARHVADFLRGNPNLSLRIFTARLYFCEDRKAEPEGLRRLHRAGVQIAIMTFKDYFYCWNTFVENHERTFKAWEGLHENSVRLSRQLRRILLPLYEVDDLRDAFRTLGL

This assay concerns the target Single-stranded DNA cytosine deaminase (Homo sapiens) (UniProt Q9GZX7). Nature of the assay: Primary qHTS assay for inhibitors of Activation Induced Cytidine Deaminase (AID): AID signal. Also: nearly all actives have a fitted effect of over 25% in size. As to conditions: AID deamination FRET fluorescence, UDG-coupled, 4 h; series mostly up to 115 µM; activity change, negative = inhibition: at the top concentration. An excerpt:
Assay Provider (PI) Patricia Gearhart Ph.D.
National Institute on Aging
National Institute of Health (NIH), Bethesda, MD
Assay Provider (PI) Rahul Kohli Ph.D.
Perelman School of Medicine
University of Pennsylvania, Philadelphia, PA
Activation-Induced Deaminase (AID) is a cytosine deaminase which converts cytosine into uracil within stretches of ssDNA. The presence of uracil in DNA initiates a cascade of mutagenic DNA repair to introduce point mutations and DNA double strand breaks. Specific targeting of AID to the immunoglobulin heavy chain loci (Igh) promotes mutagenesis in the antibody variable region for somatic hypermutation (SHM) or switch regions leading to class switch recombination (CSR). However, AID also plays a role in accumulating unnecessary mutations across the genome. Mis-targeting of AID results in the initiation of tumor development and leads to greater drug resistance among cancer cells when continually expressed. To identify an AID inhibitor, a small molecule library will be screened in collaboration with NCATS core facility at NIH. To confirm biological function, inhibitors will be examined in an in vitro murine B-cell activation assay and subsequent secondary validation screens. Top molecules will be further screened to identify inhibitory efficacy against a wild type primary splenocytes assay. Using these approaches, we hope to identify a small molecule with great efficacy and low toxicity for use as a molecular probe to further characterize AID's intricacies, or even as a therapeutic.
A FRET based analysis of cytosine deamination, was developed to identify potential inhibitors of AID catalytic activity. This screen has two signal output, Read 1 evaluates the AID inhibition response. The second readout (Read 2) evaluates UDG response and is uses as a counterscreen to exclude false positive inhibitors. Inhibition in AID and inactivity in the UDG signal is the desired outcome for this assay.
SEQUENCE No. (e.g., 1, 2, 3, etc.); […] (e.g., Cells, Incubation, Reagent, etc.); VALUE; DESCRIPTION
1a; Reagent; 3 uL; [4/3x] 1 uM AID/2.67 U/mL UDG
1b; Reagent; 3 uL; 2 U/mL UDG
1c; Reagent; 3 uL; 1 uM AID
2a; Compound; 46 nL; Follow-up plates (0.64 uM - 10 mM)
2b; Control; 46 nL; ATA ([…] - 10 mM)
3; Time; 10 min; incubation at room temperature
5; Time; 4 hr; incubation at room temperature
6; Reagent; 4 uL; [2x] 250 mM NaOH
7; Time; 15 sec; centrifuge at 1000 rpm
8; Time; 30 min; incubation at room temperature
9a; Detection; fluorescence (Read 1: AID); EnVision (PerkinElmer) plate reader, 540 excitation and 590 emission filters
9b; Detection; fluorescence (Read 2: UDG); EnVision (PerkinElmer) plate reader, 560 excitation and 665 emission filters
NOTES (numbers refer to sequence above)
1a; Reagents were dispensed in a medium-binding black solid-bottom Greiner plates (789176F) using a BioRptr liquid dispenser. Dispense 3 uL of [4/3x] 1 uM AID (provided by Kohli lab) and [4/3x] 2 U/mL UDG (NEB M0280L) into columns 1, 2, 5 to 48.
1b; Dispense 3 uL of [4/3x] 2 U/mL UDG into column 3.
1c; Dispense 3 uL of [4/3x] 1 uM AID into column 4.
2a; Compound (7-points [uM] (0.64; 3.2; 16; 80; 400; 2,000; 10,000; 20,000) double pin-transferred (Dip Factor = 2) using the Kalypsys (Wako USA) pintool equipped with a 1536 pinhead for a final concentration range of 7.32 nM - 114 uM.
2b; 10 mM Aurintricarboxylic Acid (Sigma A1895) (ATA, 8-point, n = 2, 1:2.5 dilution in column 2) double pin-transferred (Dip Factor = 2) using the Kalypsys (Wako USA) pintool equipped with a 1536 pinhead for a [final] range of 186 nM - 114 uM.
3; Room temperature incubation.
4; Dispense 1 uL of substrate mixture from the Kohli lab [4x] […] DJC20 and [4x] 250 nM DJC23 into columns 1 to 48 .
5; Room temperature incubation.
6; Dispense 4 uL of substrate mixture [2x] 250 mM NaOH into columns 1 to 48.
7; Centrifugation step to remove bubbles.
8; Room temperature incubation
9a; Fluorescence signal (column label AID) was read using the EnVision plate reader. […]
`COc1ccccc1-c1cc(=O)c2cc(C)ccc2o1`: the “activity change, negative = inhibition” value is -7.1%.
On to `CCOc1ccc(C(=O)Nc2cc(C(F)(F)F)ccc2Cl)cc1Cl`, for which the “activity change, negative = inhibition” value was 3.9%.
Still for that read-out and setting: with `COc1cc(C(=O)NC2CCOC2=O)cc(OC)c1OC` (stereo not given) the figure was -0.451%.
On the same count and under the same terms, with `COC(=O)c1ccc(C(=O)OC(C)C(=O)C23CC4CC(CC(C4)C2)C3)cc1` (stereo not given) the figure was -5.4%; with `O=C1CCCc2nccc(-c3ccc(Cl)cc3)c21`, -2.16%.
The same measure, in the same setting: the same measure for `C=CCNCc1ccc(CC)cc1`: -3.27%; for `Cc1ccc2c(c1)-c1cccc3cccc(c13)C2=O`: -3.02%; for `N#CCCc1c(O)ccc2ccccc12`: -3.83%.
Turning to `COc1cc(/C=C2/NC(=O)NC2=O)cc(I)c1OCC(=O)O`, the “activity change, negative = inhibition” value was 9.59%.
The same measure, in the same setting: with `CNc1snc(C)c1C(=O)N(C)CCOc1ccccc1C` the figure was 4.47%; with `CCNCc1ccccc1C(F)(F)F`, -1.7%; with `CCn1c(SCC(=O)c2ccc(Cl)cc2Cl)nnc1-c1cnccn1`, -7.85%.
Same read-out and setting: the same measure for `CCCn1c2ccccc2c2cnn(CC(=O)NCCCOC(C)C)c(=O)c21`: 7.63%; for `CC1CCc2cc(F)ccc2N1C(=O)C1(C)CC1(Br)Br` (stereo not given): -6.2%; for `CCn1c(C)cc(/C=C(\C#N)c2ccc(Br)cc2)c1C`: -17%.
With `Cc1cc(-c2noc(COc3ccc(I)cc3)n2)c2ccccc2n1`, the “activity change, negative = inhibition” value is -15.1%.
Consider `COc1ccccc1CN1CCC(CNC(=O)c2cnn(-c3cccc(Cl)c3)c2C2CCN(C(=O)OC(C)(C)C)CC2)CC1`, for which the Potency is 44.7 µM (active).
In the case of `CCCCCOC(=O)CSc1nc2c(c(=O)[nH]c(=O)n2C)n1CCC`, the “activity change, negative = inhibition” value was -11.6%.
`CCCNC(=O)C1CCC(Cn2c(=O)c3sccc3n(Cc3ccccc3F)c2=O)CC1` (stereo not given): the “activity change, negative = inhibition” value is -24.2%.
Same read-out and setting: with `COCCn1cnnc1SC(C)C(=O)c1ccc(F)cc1` (stereo not given) the figure was 3.25%; with `Cc1c(F)cccc1NC(=O)C12CC3CC(CC(C3)C1)C2`, -16.2%.
Still for that read-out and setting: with `Cc1ccccc1C(C)NC(=O)c1cc(-c2ccccc2)n[nH]1` (stereo not given) the figure was -6.39%.
For `Nc1nnnn1Cc1nnc(SCc2ccc(F)cc2)n1-c1ccccc1`, the “activity change, negative = inhibition” value was -7.07%.
Still for that read-out and setting: the same measure for `Cc1cccc(NC(=O)C(C#N)C(=O)CC(C)(C)C)c1` (stereo not given): -20.9%; for `CCOC(=O)C1=C(CN(CCOC)Cc2ccco2)NC(=O)NC1c1cccc(OC)c1OC` (stereo not given): -4.9%; for `CCOc1ccccc1C(=O)NCc1ccc2c(c1)CCN2C(=O)c1ccc(F)cc1`: -1.92%.
On the same count and under the same terms, with `Cc1cc2nc(CSc3nc4ccc(NC(=O)CCC5CCCC5)cc4s3)cc(=O)n2o1` the figure was 6.43%; with `CC(C)CNC(=O)NC1=C(C#N)C(C)(C)Cc2ccccc21`, -1.37%; with `CN(Cc1c(F)cccc1Cl)C(=O)c1ccc(NS(C)(=O)=O)cc1`, -4.28%.
Regarding `O=C(CSc1ccc2c(c1)OCCO2)Nc1ccc2c(c1)OCCO2`, the “activity change, negative = inhibition” value is -9.11%.
The same measure, in the same setting: with `O=C(O)CCCC(=O)N1CCN(c2ccc(Cl)c(Cl)c2)CC1` the figure was -1.12%; with `O=C(O)CC(NC(=O)Cc1cccc(F)c1)c1ccc(F)cc1` (stereo not given), -2.56%.
On to `CCCCn1nc(C(=O)Nc2cccc(C(=O)NC3CC3)c2)c2ccccc2c1=O`, for which the “activity change, negative = inhibition” value is 0.862%.
Same read-out and setting: with `Cc1sc(NC(=O)Cc2ccccc2)c(C#N)c1C` the figure was 8.65%; with `Cc1nc2nc(SCC(=O)c3ccccc3)[nH]c2cc1Br`, -8.97%.
